# Measured values taken from PubChem BioAssay AID1159580 (chemical genetic matrix, 2015).
# About 2,000 (36%) of roughly 5,500 compounds were called active. About 18% were inconclusive and are not listed. This is one part of the list. Unmarked numbers belong to inactive results. Cut-off read from the data, not from the text of the source: active = normalized growth mostly below about 0.91 (no sharp cut-off); inconclusive = no clear call, values can overlap the other calls; inactive = mostly above about 0.92.
# Assay: chemical genetic growth profiling, strain panel (AID 1159580);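 note: tested at 20 µM; growth read once vehicle control cultures reached saturation at 30 °C; 1 = growth at the plate median or of vehicle wells; lower values mean less growth of the strain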
# Details: growth OD
# [1] = S. cerevisiae deletion strains, locus YAL013W, strain DEP1, active compounds read low
# [2] = S. cerevisiae deletion strains, locus YBR229C, strain ROT2, active compounds read low
# [3] = S. cerevisiae deletion strains, locus YDL101C, strain DUN1, active compounds read low
# [4] = S. cerevisiae deletion strains, locus YDR150W, strain NUM1, active compounds read low
# [5] = S. cerevisiae deletion strains, locus YEL061C, strain CIN8, active compounds read low
# [6] = S. cerevisiae deletion strains, locus YGR078C, strain PAC10, active compounds read low
# [7] = S. cerevisiae deletion strains, locus YHR030C, strain SLT2, active compounds read low
# [8] = S. cerevisiae deletion strains, locus YHR087W, strain rtc3, active compounds read low
# [9] = S. cerevisiae deletion strains, locus YJL187C, strain SWE1, active compounds read low
# [10] = S. cerevisiae deletion strains, locus YJR043C, strain POL32, active compounds read low
# [11] = S. cerevisiae deletion strains, locus YJR075W, strain HOC1, active compounds read low
# [12] = S. cerevisiae deletion strains, locus YKL190W, strain CNB1, active compounds read low
# [13] = S. cerevisiae deletion strains, locus YLR039C, strain RIC1, active compounds read low
# [14] = S. cerevisiae deletion strains, locus YLR058C, strain SHM2 (second series), active compounds read low
# [15] = S. cerevisiae deletion strains, locus YLR085C, strain ARP6, active compounds read low
# [16] = S. cerevisiae deletion strains, locus YLR262C, strain YPT6, active compounds read low
# [17] = S. cerevisiae deletion strains, locus YML094W, strain GIM5, active compounds read low
# [18] = S. cerevisiae deletion strains, locus YMR219W, strain ESC1, active compounds read low
# [19] = S. cerevisiae deletion strains, locus YMR263W, strain SAP30, active compounds read low
# [20] = S. cerevisiae deletion strains, locus YMR307W, strain GAS1, active compounds read low
# [21] = S. cerevisiae deletion strains, locus YNL153C, strain GIM3, active compounds read low
# [22] = S. cerevisiae deletion strains, locus YNL298W, strain CLA4 (second series), active compounds read low
# [23] = S. cerevisiae deletion strains, locus YNL322C, strain KRE1, active compounds read low
# [24] = S. cerevisiae deletion strains, locus YNR030W, strain Alg12, active compounds read low
# [25] = S. cerevisiae deletion strains, locus YPL055C, strain LGE1, active compounds read low
# [26] = S. cerevisiae deletion strains, locus YPL241C, strain CIN2, active compounds read low
# [27] = S. cerevisiae deletion strains, locus YPR135W, strain CTF4, active compounds read low
structure (smiles),measurement,setting,value
COC(=O)c1ccc(-c2ccc(Cl)cc2)s1,normalized growth,[1],0.898 (active)
same,normalized growth,[2],0.901 (active)
same,normalized growth,"S. cerevisiae deletion strains, locus YCL061C, strain MRC1, active compounds read low",0.858 (active)
same,normalized growth,[3],0.906
same,normalized growth,[4],0.893
same,normalized growth,[5],0.87 (active)
same,normalized growth,[6],0.914 (active)
same,normalized growth,[7],0.587 (active)
same,normalized growth,[8],0.909 (active)
same,normalized growth,[9],0.961
same,normalized growth,[10],0.927
same,normalized growth,[11],0.88 (active)
same,normalized growth,[12],0.913 (active)
same,normalized growth,[13],0.497 (active)
same,normalized growth,[14],0.907 (active)
same,normalized growth,[15],0.577 (active)
same,normalized growth,[16],0.435 (active)
same,normalized growth,[17],0.871
same,normalized growth,[18],0.908 (active)
same,normalized growth,[19],0.893
same,normalized growth,[20],0.629 (active)
same,normalized growth,[21],0.872 (active)
same,normalized growth,[22],0.79 (active)
same,normalized growth,[23],0.92 (active)
same,normalized growth,[24],0.869 (active)
same,normalized growth,"S. cerevisiae deletion strains, locus YOL006C, strain TOP1, active compounds read low",0.637 (active)
same,normalized growth,[25],1.08
same,normalized growth,[26],0.83 (active)
same,normalized growth,[27],0.597 (active)
same,normalized growth,"S. cerevisiae strains, strain wild type, active compounds read low",0.928
CCSc1sc(C(=O)OC)c(-c2ccc(Cl)cc2)c1C#N,normalized growth,[1],1.01
same,normalized growth,[2],0.985
same,normalized growth,[3],1.02
same,normalized growth,"S. cerevisiae deletion strains, locus YDL134C, strain PPH21, active compounds read low",0.964
same,normalized growth,[4],1.06
same,normalized growth,[5],0.917
same,normalized growth,[6],0.995
same,normalized growth,"S. cerevisiae deletion strains, locus YGR229C, strain SMI1, active compounds read low",0.989
same,normalized growth,[7],0.989
same,normalized growth,[8],1
same,normalized growth,[9],0.983
same,normalized growth,[10],1.05
same,normalized growth,[11],0.968
same,normalized growth,[12],0.99
same,normalized growth,[13],1.01
same,normalized growth,[14],0.986
same,normalized growth,[15],0.817
same,normalized growth,[16],0.999
same,normalized growth,[17],0.946
same,normalized growth,[18],0.992
same,normalized growth,[19],1.07
same,normalized growth,[20],0.972
same,normalized growth,[21],0.994
same,normalized growth,[22],0.94
same,normalized growth,[23],0.99
same,normalized growth,[24],0.954
same,normalized growth,[25],1.08
same,normalized growth,[26],0.96
same,normalized growth,[27],1.01
